# The source made the active and inactive calls. Rule as the data show it, unless noted: active = inhibition above about 80%; inactive = the rest.
# Experiments:
# [1] = LFS_MB_P medulloblastoma growth inhibition, cell-based, chromothripsis tumors, cisplatin or BGB combos (AID 1671449); conditions: LFS_MB_P medulloblastoma cells;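 also: cells exposed for 96 hours; 0% = vehicle DMSO and 100% = killing by high DMSO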
# [2] = HDN33 neuroblastoma growth inhibition, cell-based, chromothripsis tumors, cisplatin or BGB combos (AID 1671450); conditions: HDN33 neuroblastoma cells, stronger effect = higher value;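 also: cells exposed to compound for four days; 0% = vehicle DMSO and 100% = cell killing by high DMSO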
# [3] = ICB984 medulloblastoma cell growth inhibition, synergistic combos for chromothripsis tumors, cisplatin or BGB combos (AID 1671451; call rule not given here;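 also: cells exposed for 96 hours before readout; 0% = vehicle DMSO and 100% = killing by high DMSO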); conditions: ICB984 medulloblastoma cells, drug combinations, stronger effect = higher value
# [4] = LFS_MB_1R medulloblastoma cell growth inhibition, synergistic combos for chromothripsis tumors, cisplatin or BGB combos (AID 1671452); conditions: LFS_MB_1R medulloblastoma cells, stronger effect = higher value;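 also: cells exposed for 96 hours before readout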
# [5] = HTB85 osteosarcoma cell growth inhibition, synergistic combos for chromothripsis tumors, BGB or cisplatin IC20 combos (AID 1671453); conditions: HTB85 osteosarcoma cells, drug combinations, stronger effect = higher value;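 also: cells exposed for 96 hours before readout; 0% = vehicle DMSO and 100% = high DMSO killing control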
# [6] = CRL2098 osteosarcoma cell growth inhibition, synergistic combos for chromothripsis tumors, BGB or cisplatin IC20 combos (AID 1671454); conditions: CRL2098 osteosarcoma cells, drug combinations, stronger effect = higher value;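 also: cells exposed for 96 h before readout; 0% = vehicle DMSO and 100% = killing by high DMSO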
# [7] = HD-MB03 medulloblastoma cell growth inhibition, synergistic combos for chromothripsis tumors, BGB or cisplatin IC20 combos (AID 1671455; in the data active = inhibition above about 83%;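 also: 0% = vehicle DMSO and 100% = high DMSO as cytotoxic control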); conditions: HD-MB03 medulloblastoma cells, stronger effect = higher value
# [8] = UWB1.289 ovarian carcinoma cell growth inhibition, synergistic combos for chromothripsis tumors, BGB or cisplatin combos (AID 1671456); conditions: UWB1.289 ovarian carcinoma cells, stronger effect = higher value;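 also: cells exposed to compound for four days; 0% = vehicle DMSO and 100% = killing by high DMSO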
# [9] = LFS_MB_2R medulloblastoma cell growth inhibition, synergistic combos for chromothripsis tumors, cisplatin combos (AID 1671457); conditions: LFS_MB_2R medulloblastoma cells, stronger effect = higher value;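 also: cells exposed to compound for four days before readout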
# [10] = MDA-MB-436 breast carcinoma cell growth inhibition, synergistic combos for chromothripsis tumors, BGB or cisplatin combos (AID 1671458; call rule not given here;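 also: cells exposed for 96 hours; 0% = vehicle DMSO and 100% = killing by high DMSO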); conditions: MDA-MB-436 breast carcinoma growth inhibition, drug combinations, stronger effect = higher value
# [11] = UWB1.289_BRCA1 ovarian cancer growth, cell-based, BGB or cisplatin combinations (AID 1671459); conditions: UWB1.289 BRCA1 ovarian carcinoma, drug combinations, stronger effect = higher value
# [12] = human astrocyte viability loss, single and combined drugs, cytotoxicity control for chromothriptic childhood tumor combination screen, cell-based, BGB or cisplatin IC20 combos (AID 1671460); conditions: Human astrocytes, drug combinations, stronger effect = higher value;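 also: cells exposed to compounds for 96 hours before viability readout; 0% = vehicle and 100% = killing control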
# [13] = growth inhibition of BT084 medulloblastoma cells, cell-based, ICGC_MB145, cisplatin and BGB IC40 combos (AID 1671461); conditions: drug combinations, stronger effect = higher value;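 also: cells exposed to drugs for 96 hours; 0% = vehicle DMSO and 100% = high DMSO full killing control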
# [14] = growth inhibition of RCMB18 medulloblastoma cells, cell-based, cisplatin and BGB IC40 combos (AID 1671462); conditions: stronger effect = higher value;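 also: cells exposed to compound for four days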
# [15] = growth inhibition of CRL1545 osteosarcoma cells, cell-based, cisplatin and BGB IC20 combos (AID 1671464); conditions: stronger effect = higher value;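 also: cells exposed to compound for 96 hours before readout; 0% = vehicle DMSO and 100% = high DMSO killing control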
# [16] = at 0.5 µM, stronger effect = higher value
# [17] = measured here: combination with BGB IC20, at 0.005 µM
# [18] = measured here: combination with BGB IC40, at 0.005 µM
# [19] = measured here: combination with BGB IC40, at 0.05 µM
# [20] = measured here: combination with cisplatin, at 0.5 µM, stronger effect = higher value
# [21] = measured here: combination with cisplatin, at 5 µM, stronger effect = higher value
# [22] = measured here: with BGB IC20 combination, at 0.5 µM
# [23] = measured here: with cisplatin IC20 combination, at 0.5 µM
# [24] = measured here: 5 uM single agent, at 5 µM
# [25] = measured here: combination with cisplatin, at 0.5 µM
# [26] = measured here: combination with cisplatin, at 5 µM
# [27] = measured here: with BGB IC20, at 0.5 µM
# [28] = measured here: with BGB IC20, at 5 µM
# [29] = measured here: with cisplatin IC20, at 0.5 µM
# [30] = measured here: with cisplatin IC20, at 5 µM
# [31] = measured here: combination with BGB at IC20, at 0.5 µM
# [32] = measured here: combination with cisplatin at IC20, at 0.5 µM
# [33] = measured here: combo with BGB at IC20, at 0.5 µM
# [34] = measured here: combo with cisplatin at IC20, at 0.5 µM
# [35] = measured here: inhibition with BGB combination, at 0.05 µM
# [36] = measured here: inhibition with cisplatin combination, at 0.05 µM
# [37] = measured here: BGB combination, at 0.5 µM
# [38] = measured here: BGB combination, at 5 µM
# [39] = measured here: cisplatin combination, at 0.5 µM
# [40] = measured here: cisplatin combination, at 5 µM
# [41] = BGB combination, concentration series, at 5 µM
# [42] = cisplatin combination, concentration series, at 5 µM
# [43] = measured here: combo with BGB IC20, at 0.5 µM
# [44] = measured here: combo with cisplatin IC20, at 0.5 µM
# [45] = cisplatin combination, at 0.5 µM
# [46] = measured here: BGB IC40 combination 0.05 uM, at 0.05 µM
smiles,measurement,setting,value
O=c1ccn(C2CC(O)C(CO)O2)c(=O)[nH]1 (stereo not drawn),inhibition,[1]; [16],-18.8% (inactive)
same,inhibition,[1]; [17],-7.41%
same,inhibition,[1]; [18],-27.4%
same,inhibition,[1]; [19],-29.5%
same,inhibition,[1]; [20],-37.9%
same,inhibition,[1]; [21],-35.5%
same,inhibition,"[2]; BGB combo, at 5 µM",-20.7%
same,inhibition,[2]; at 0.5 µM,-36.9% (inactive)
same,inhibition,"[2]; cisplatin combo, at 5 µM",-20.7%
same,inhibition,[2]; [22],-38.7%
same,inhibition,[2]; [23],-41.3%
same,inhibition,"[2]; single agent, at 5 µM",-10.1%
same,inhibition,"[3]; BGB IC20 combo, at 0.005 µM",4%
same,inhibition,"[3]; BGB IC40 combo, at 0.005 µM",-31.4%
same,inhibition,"[3]; BGB IC40 combo, at 0.05 µM",-22%
same,inhibition,[3]; at 0.5 µM,-20.1% (inactive)
same,inhibition,"[3]; cisplatin combo, at 0.05 µM",-25.4%
same,inhibition,"[3]; cisplatin combo, at 0.5 µM",-21.2%
same,inhibition,"[3]; cisplatin combo, at 5 µM",-29.4%
same,inhibition,[3]; [24],-22%
same,inhibition,[4]; at 0.5 µM,-29.6% (inactive)
same,inhibition,[4]; [19],-35%
same,inhibition,[4]; [25],-32.9%
same,inhibition,[4]; [26],-47.4%
same,inhibition,[5]; at 0.5 µM,-20.1% (inactive)
same,inhibition,[5]; [27],-39.5%
same,inhibition,[5]; [28],-39.3%
same,inhibition,[5]; [29],-5.42%
same,inhibition,[5]; [30],-49.8%
same,inhibition,"[5]; single agent, at 5 µM",-26.7%
same,inhibition,[6]; at 0.5 µM,-68.3% (inactive)
same,inhibition,[6]; [31],-48.5%
same,inhibition,[6]; [32],-72.4%
same,inhibition,[7]; at 0.5 µM,-3.73% (inactive)
same,inhibition,[7]; [33],-8.35%
same,inhibition,[7]; [34],-4.82%
same,inhibition,[8]; at 0.5 µM,0.16% (inactive)
same,inhibition,[8]; [35],-21%
same,inhibition,[8]; [36],-1.45%
same,inhibition,[9]; at 0.5 µM,-20.5% (inactive)
same,inhibition,[9]; [25],-18.3%
same,inhibition,[9]; [26],-78.5%
same,inhibition,[10]; at 0.5 µM,-14.8% (inactive)
same,inhibition,[10]; [37],-6.54%
same,inhibition,[10]; [38],-25.5%
same,inhibition,[10]; [39],-29.1%
same,inhibition,[10]; [40],-17%
same,inhibition,[11]; [41],-3.77%
same,inhibition,[11]; at 0.5 µM,0.57% (inactive)
same,inhibition,[11]; [42],10.4%
same,inhibition,[12]; at 0.5 µM,3.18% (inactive)
same,inhibition,[12]; [43],-6.85%
same,inhibition,[12]; [44],4.49%
same,inhibition,[13]; at 0.5 µM,-24.6% (inactive)
same,inhibition,[13]; [45],-0.373%
same,inhibition,"[13]; cisplatin combination, at 5 µM",1.74%
same,inhibition,[13]; [46],26.6%
same,inhibition,"[13]; single agent, at 5 µM",-10.6%
same,inhibition,[14]; at 0.5 µM,-15.4% (inactive)
same,inhibition,"[14]; cisplatin combo, at 5 µM",1.69%
same,inhibition,"[14]; measured here: BGB IC40 combination, at 0.05 µM",3.1%
same,inhibition,[14]; [25],9.29%
same,inhibition,"[14]; single agent, at 5 µM",-204%
same,inhibition,[15]; at 0.5 µM,-20.7% (inactive)
same,inhibition,[15]; [22],-5.72%
same,inhibition,[15]; [23],-31.1%
same,inhibition,"[15]; single agent, at 0.05 µM",-46.2%
same,inhibition,"[15]; single agent, at 5 µM",-14.8%
O=C(CCCCCCC(=O)NO)NO,inhibition,[1]; [16],-16.3% (inactive)
same,inhibition,[1]; [17],3.43%
same,inhibition,[1]; [18],-7.94%
same,inhibition,[1]; [19],-3.7%
same,inhibition,[1]; [20],-17.1%
same,inhibition,[1]; [21],37.5%
same,inhibition,"[2]; BGB combo, at 5 µM",16.4%
same,inhibition,[2]; at 0.5 µM,-16.1% (inactive)
same,inhibition,"[2]; cisplatin combo, at 5 µM",-6.26%
same,inhibition,[2]; [22],-13.7%
same,inhibition,[2]; [23],-21.3%
same,inhibition,"[2]; single agent, at 5 µM",-0.771%
same,inhibition,"[3]; BGB IC20 combo, at 0.005 µM",-20.4%
same,inhibition,"[3]; BGB IC40 combo, at 0.005 µM",-41.1%
same,inhibition,"[3]; BGB IC40 combo, at 0.05 µM",-25.8%
same,inhibition,[3]; at 0.5 µM,-27% (inactive)
same,inhibition,"[3]; cisplatin combo, at 0.05 µM",-30.8%
same,inhibition,"[3]; cisplatin combo, at 0.5 µM",-31.2%
same,inhibition,"[3]; cisplatin combo, at 5 µM",-49.1%
same,inhibition,[3]; [24],-5.09%
same,inhibition,[4]; at 0.5 µM,-25% (inactive)
same,inhibition,[4]; [19],-41%
same,inhibition,[4]; [25],-39.7%
same,inhibition,[4]; [26],-49.3%
same,inhibition,[5]; at 0.5 µM,-16.4% (inactive)
same,inhibition,[5]; [27],-21.4%
same,inhibition,[5]; [28],7.58%
same,inhibition,[5]; [29],-13.1%
same,inhibition,[5]; [30],-1.96%
same,inhibition,"[5]; single agent, at 5 µM",8.05%
same,inhibition,[6]; at 0.5 µM,-49.2% (inactive)
same,inhibition,[6]; [31],-52%
same,inhibition,[6]; [32],-0.415%
same,inhibition,[7]; at 0.5 µM,-7.45% (inactive)
same,inhibition,[7]; [33],-12.8%
same,inhibition,[7]; [34],-0.883%
same,inhibition,[8]; at 0.5 µM,-11.1% (inactive)
same,inhibition,[8]; [35],12.4%
same,inhibition,[8]; [36],-20.9%
same,inhibition,[9]; at 0.5 µM,7.53% (inactive)
same,inhibition,[9]; [25],-13.9%
same,inhibition,[9]; [26],4.86%
same,inhibition,[10]; at 0.5 µM,-5.23% (inactive)
same,inhibition,[10]; [37],0.608%
same,inhibition,[10]; [38],5.89%
same,inhibition,[10]; [39],-7.76%
same,inhibition,[10]; [40],14.4%
same,inhibition,[11]; [41],21.1%
same,inhibition,[11]; at 0.5 µM,-7.22% (inactive)
same,inhibition,[11]; [42],38.6%
same,inhibition,[12]; at 0.5 µM,-7.15% (inactive)
same,inhibition,[12]; [43],-3.26%
same,inhibition,[12]; [44],-13%
same,inhibition,[13]; at 0.5 µM,-7.26% (inactive)
same,inhibition,[13]; [45],-13%
same,inhibition,"[13]; cisplatin combination, at 5 µM",18.3%
same,inhibition,[13]; [46],-15.2%
same,inhibition,"[13]; single agent, at 5 µM",28.5%
same,inhibition,[14]; at 0.5 µM,-4.15% (inactive)
same,inhibition,"[14]; cisplatin combo, at 5 µM",6.83%

# Reference: PubChem BioAssay
